# A selection: hits, their analogues and other compounds. The true share with any hit is near 13%.
# USP8 inh: inhibitors of human USP8 deubiquitinase; inhibition, % at 20 µM; Ubiquitin carboxyl-terminal hydrolase 8 (Homo sapiens), P40818; purified USP8, Ub-rhodamine cleavage fluorescence, 30 min; AID 1645853, 2021; 4.2% of 47,000 active
# USP17 inh: inhibitors of human USP17 deubiquitinase; AID 1645855, 2021; inhibition, % at 50 µM; purified USP17, Ub-rhodamine cleavage fluorescence, 3 h; 6.5% of 47,000 active; Ubiquitin carboxyl-terminal hydrolase 17-like protein 5 (Homo sapiens), A8MUK1
# USP30 inh: inhibitors of human USP30 deubiquitinase; Ubiquitin carboxyl-terminal hydrolase 30 (Homo sapiens), Q70CQ3; purified USP30, Ub-rhodamine cleavage fluorescence; inhibition, % at 25 µM; 5.3% of 47,000 active; AID 1645860, 2021
# Target sequence (Q70CQ3 whole entry, looked up): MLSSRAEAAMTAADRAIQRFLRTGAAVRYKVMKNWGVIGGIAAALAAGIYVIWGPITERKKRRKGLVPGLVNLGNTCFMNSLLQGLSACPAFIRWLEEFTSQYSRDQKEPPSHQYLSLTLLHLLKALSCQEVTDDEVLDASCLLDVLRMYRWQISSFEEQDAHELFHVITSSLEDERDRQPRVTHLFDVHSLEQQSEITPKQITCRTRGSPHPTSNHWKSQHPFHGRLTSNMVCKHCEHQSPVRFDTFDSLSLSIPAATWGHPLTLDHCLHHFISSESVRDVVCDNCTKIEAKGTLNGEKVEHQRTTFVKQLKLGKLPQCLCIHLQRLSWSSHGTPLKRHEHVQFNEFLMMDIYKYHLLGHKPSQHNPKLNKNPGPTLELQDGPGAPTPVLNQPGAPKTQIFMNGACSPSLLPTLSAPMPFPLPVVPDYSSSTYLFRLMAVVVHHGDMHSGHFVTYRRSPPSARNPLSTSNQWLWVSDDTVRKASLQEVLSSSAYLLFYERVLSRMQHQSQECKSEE
# UCHL1 block: inhibitors of human UCHL1 deubiquitinase; purified UCHL1, Ub-rhodamine cleavage fluorescence; 0.2% of 47,000 active; AID 1645859, 2021; inhibition, % at 20 µM; Ubiquitin carboxyl-terminal hydrolase isozyme L1 (Homo sapiens), P09936
# USP7 block: inhibitors of human USP7 deubiquitinase. purified USP7, Ub-rhodamine cleavage fluorescence. 0.3% of 47,000 active. inhibition, % at 20 µM. Ubiquitin carboxyl-terminal hydrolase 7 (Homo sapiens), Q93009
# USP10 block: inhibitors of human USP10 deubiquitinase | purified USP10, Ub-rhodamine fluorescence, 60 min | inhibition, % at 20 µM | 1.1% of 47,000 active | AID 1645856, 2021
# * hit, by the source's call; . = no result given. Rule as the data show it: active = inhibition above about 30%; inactive = the rest.
SMILES,USP8 inh,USP17 inh,USP30 inh,UCHL1 block,USP7 block,USP10 block
Cc1ccccc1-c1nc(-c2cccc(C(=O)N3CCCC3)c2)no1,9,14,36*,6,-21,2
CCCc1cc(N2CCCCC2)n2nc(-c3cccnc3)nc2n1,2,10,31*,1,-2,0
O=C(Nc1ccc(N2CCOCC2)cc1)c1ccccc1C(=O)c1ccc(F)cc1,-13,-2,-26,-3,-6,-2
COc1c(C)c(C(O)C(C)O)c2[nH]c3ccc(CC=C(C)C)cc3c2c1O (configuration not stated),63*,99*,48*,12,-15,4
O=c1ccc(-c2cc3ccccc3o2)cn1Cc1ccccc1-c1ccccc1,84*,48*,-86,38*,5,25
Cc1occc1C(=O)N1CC[C@@H]2CN(Cc3ccncc3)CCO[C@@H]2C1,-12,-20,.,-5,1,0
NC(=O)c1cc2ccccc2nc1C1CCN(C(=O)COc2cccc(F)c2)CC1,-6,-6,1,0,1,-4
Cc1nc(-c2cccc(S(=O)(=O)NC3CCCc4ccccc43)c2)no1 (configuration not stated),47*,18,11,7,7,0
COc1cc(C(=O)OCc2csc(-c3ccccc3)n2)cc(Cl)c1OC,-61,-13,-20,3,0,5
Cc1ccc(NC(=O)CSc2ccc(N3CCC(C(=O)NC(C)C)CC3)nn2)cc1,9,25,.,0,5,1
COc1ccc(NC(=O)Cn2cc(C(=O)c3ccc(OC)cc3)c(=O)c3cc4c(cc32)OCCO4)cc1,44*,6,10,6,8,6
CC(C)(C)OC(=O)N1CCC[C@H]1C(=O)N1CCC(C(=O)N[C@@H](CC(N)=O)C(=O)O)(c2ccccc2)CC1,17,12,32*,0,3,0
CC(C)(C)C(=O)N1CCCC(c2cncc(N3CC4(CCCCC4)OC3=O)n2)C1 (configuration not stated),-9,18,45*,1,3,2
Cc1ccc(-c2nc3ccccc3c(=O)n2CN2CCOCC2)cc1,1,6,18,-2,2,5
Cc1nc(C(=O)N2CCC(c3cccc(-n4ccnc4C(C)C)n3)CC2)co1,2,5,9,-2,0,-1
COc1c(C2CCCN2Cc2nnsc2Cl)c(C)nn1C (configuration not stated),-14,-23,.,-5,-4,-1
O=C(Cn1cc(-c2nnc(CN3CCCCC3)o2)c2ccccc21)NCCC1=CCCCC1,3,-2,8,0,-18,-2
Cc1ccccc1NC(=O)c1c(O)c2cnn(Cc3ccccc3)c2[nH]c1=O,83*,35*,-244,3,7,13
Cc1ccc(C)c(Cn2nnc3c(=O)[nH]c(C4CCN(S(=O)(=O)c5ccc(S(=O)(=O)NC6CCCCC6)cc5)CC4)nc32)c1,-120,1,16,2,15,20
COc1cc(-c2c(NC(=O)c3ccc([N+](=O)[O-])cc3)n(C)c3ccccc3c2=O)cc(OC)c1OC,-37,22,31*,2,4,1
CN1c2ccccc2CN(S(C)(=O)=O)CC1Cc1ccccc1 (configuration not stated),-1,-2,-5,-1,-2,-4
CS(=O)(=O)N(Cc1nc(-c2ccc3c(c2)OCCO3)no1)Cc1ccccc1Cl,17,8,4,2,7,-7
Oc1ccc(-c2nc3ccc(Cl)cn3c2NC2CCCCC2)cc1,-13,67*,-6,-4,4,-3
Cc1nc(NC(=O)c2nnn(-c3ccc(F)cc3)n2)sc1C,7,40*,-2,4,1,3
N#Cc1cnn2ccc(-c3ccc4c(c3)CCC4)nc12,-14,34*,.,-5,-11,-1
SMILES,USP8 inh,USP17 inh,USP30 inh,UCHL1 block,USP7 block,USP10 block
Cc1ccc(C(=O)Nc2ccc(Cl)cn2)c(C)c1,-111,12,15,3,2,2
CCc1nnc(-c2nnc(NC3CCN(C)CC3)c3ccccc23)o1,3,12,32*,3,-4,1
O=C(O)c1cccc2oc(-c3cccc4oc(-c5ccccc5O)nc34)nc12,3,46*,-2,6,10,7
O=S(=O)(NCC(c1ccccc1)N1CCN(c2ncccn2)CC1)c1ccccc1 (configuration not stated),-1,-18,-12,0,-1,1
CCCc1cc(N2CCNC(=O)CC2c2ccccc2)n2ncnc2n1 (configuration not stated),18,11,17,0,2,-4
Cc1ccc(C2CCCN2S(=O)(=O)c2ccccc2Cl)cc1 (configuration not stated),4,5,18,1,-1,8
CCn1c(Cn2cccn2)nc2cc(NC(=O)C3CCCCC3)ccc21,-1,-60,13,1,5,4
Oc1ccccc1CNc1nc2ccccc2n1CCN1CCCCC1,8,0,2,-1,-10,3
O=c1cc(CN2CCN(Cc3ccccc3)CC2)c2cc3c(cc2o1)CCC3,-9,-20,-4,-1,-2,-1
COc1ccc(CCC(=O)Nc2cc(F)c3nc(N4CCOCC4)ccc3c2)cc1,47*,2,12,0,-1,2
CC(=O)N1C[C@H]2C3(CCN(S(=O)(=O)c4ccccc4)CC3)CC[C@@]2(C(=O)N(C)C)C1,0,4,14,3,9,-1
CCc1nnc(-c2cc(S(=O)(=O)N3CCC(C)CC3)c[nH]2)o1,3,24,-1,-1,-1,4
O=C(COC(=O)c1cc(Cl)ccc1O)Nc1ccc2c(c1)OCCO2,19,60*,19,3,5,11
O=C(NCCc1ccco1)c1ccc(N2CCOc3ccccc32)s1,20,57*,47*,6,7,19
Fc1ccc(Cc2nc(-c3ccnc(N4CCCC4)c3)no2)cc1,-5,-9,0,2,-22,3
CC(=O)c1cc2c(=O)c3c(C(=O)O)c(O)c(O)cc3oc2c(C(C)=O)c1-c1coc2cc(O)c(O)c(C(=O)O)c2c1=O,-63,46*,-87,1,-139,-3
Cc1ccc(CNC(=O)COC(=O)C(NC(=O)c2ccc(C)cc2)C(C)C)cc1 (configuration not stated),4,-5,-28,-1,-12,-4

# Bioassay records from PubChem.
